This is an account of results in PubChem BioAssay (NCI).

Several values for one entry are separate records, joined by “and”; a condition that tells them apart may be missing. Equal values may be shown once. About 83,000 compounds went through this panel and 20% of them were active in at least one assay; those are over-represented in the sample as a whole.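 Negative percent growth values reflect cell death: -40 means 40% of the cells present at the start died, and -100 means all died.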 Activity calls are given as the source filed them.

The subject of this test is MDA-MB-435 melanoma. Briefly: NCI-60 one-dose screen, 48 h (100 = growth as untreated, 0 = no growth, -100 = all killed). The following applies: 10 µM unless noted. On the procedure:
Growth inhibition of the MDA-MB-435 human Melanoma tumor cell line is measured as a screen for anti-cancer activity. Cells are grown in 96 well plates and exposed to the test compound for 48 hours. Compounds are tested at a single concentration, which is 10^-5 M for most compounds. The reported endpoint is percent growth (GI% or GIPRCNT), where numbers from 0 - 100% represent growth inhibition, and numbers from -100% - 0 represent cell death. For example, a value of 40 represents 60% growth inhibition. A value of 0 means no net growth occurred over the course of the experiment. A value of -40 indicates 40% of cells at the beginning of the experiment died by the end of the experiment. A value of -100 means all cells are dead at the end of the experiment.
NCI-60 Human Tumor Cell Lines Screen was performed using the standard one-dose NCI protocol, which is described in more detail at https://dtp.cancer.gov/discovery_development/nci-60/default.htm.
Compounds with GIPRCNT values below 10 were considered active. Activity score was based on GIPRCNT using the following formula: […]
Score is 0 for GIPRCNT values of 100 or above, 50 for GIPRCNT values of 0, and 100 for GIPRCNT values of -100.
Turning to `O=[N+]([O-])c1cccc(N=Cc2ccccc2)c1`, the growth is 109% (inactive).
The result for `ON=C(C1CCCCC1)C1CCCCC1` reads 103% (inactive).
For `Nc1ccccc1SC(CC(=O)c1ccccc1)c1cccc([N+](=O)[O-])c1` (stereo not given), the growth was 102% (inactive) and 85.5% (inactive).
To `O=C(O)c1cc(=O)[nH]c(=O)[nH]1` belongs 96.7% (inactive) and 113% (inactive).
To `O=C(O)C1CSCN1` (stereo not given) belongs 95.5% (inactive) and 104% (inactive); to `CCCC(=O)OCC(COC(=O)CCC)OC(=O)CCC`, 106% (inactive); to `COc1ccc(C(=O)C(O)c2ccc(OC)cc2)cc1` (stereo not given), 117% (inactive) and 111% (inactive).
In the case of `CC(=O)c1cccc(OC(=O)c2ccccc2)c1`, the growth was 117% (inactive).
Consider `CCOP(=O)(OCC)/C(C#N)=C/c1c(C)[nH]c2ccccc12`, for which the growth is 12.9% (inactive).
In the case of `CC(=O)/C(N=Nc1ccc(S(=O)(=O)c2ccc(N=N/C(C(C)=O)=C(/C)O)cc2)cc1)=C(\C)O`, the growth is 118% (inactive).
To `CCN(CC)Cc1cc2[nH]c3c4ccc(Cl)cc4ncc3c2cc1OC` belongs 1.09% (active) and 44% (inactive); to `COC(=O)c1nc(N)nc(C(=O)OC)c1C(=O)c1cccc2ccccc12`, 108% (inactive); to `Clc1ccc2sc(-c3ccccc3)nc2c1`, 95.4% (inactive).
`CC(=O)c1cc2ccccc2o1`: the growth was 109% (inactive).
On to `CCN(CC)CCNC(=O)c1ccc(NCN2C(=O)NC(c3ccccc3)(c3ccccc3)C2=O)cc1`, for which the growth is 94.6% (inactive) and 103% (inactive).
The result for `CC(=O)Nc1ccc(OC(C)=O)cc1` reads -29.5% (active) and 107% (inactive); that for `S=c1ccc2ccccc2[nH]1`, 110% (inactive) and 104% (inactive).
In the case of `OCc1ccccc1F`, the growth was 97.6% (inactive).
In the case of `O=S(=O)(O)c1ccc2cc(O)ccc2c1`, the growth was 107% (inactive).
In the case of `O=[N+]([O-])c1ccc(NC(c2ccccc2)c2ccc3cccnc3c2O)cc1` (stereo not given), the growth was 32.8% (inactive).
As for `Nc1ccc(Cl)c(S(=O)(=O)O)c1`, the growth is 107% (inactive).
For `N=C(N)N1CCc2ccccc2C1`, the growth is 96% (inactive) and 95.6% (inactive).
For `CC1=CC(=O)C=CC1=Nc1ccc(N(C)C)cc1`, the growth was 59.4% (inactive) and 6.47% (active).
`CN(C)C(=S)N(C)C`: the growth is 112% (inactive).
Regarding `COc1ccc2oc3c(ccc[n+]3C)c(=O)c2c1`, the growth is 105% (inactive).
The result for `O=C(NC(CSSCC(NC(=O)OCc1ccccc1)C(=O)O)C(=O)O)OCc1ccccc1` (stereo not given) reads 96% (inactive) and 100% (inactive).
`C=CCN1C(=O)c2ccccc2C1=O`: the growth is 106% (inactive).
`Cn1c(-c2ccccc2)cc(=O)cc1-c1ccccc1`: the growth was 116% (inactive).
`O=c1[nH]c(=O)n(C2OC(CO)C(O)C2O)cc1I` (stereo not given): the growth is 106% (inactive) and 95% (inactive).
Consider `OCCCc1ccccc1`, for which the growth is 108% (inactive).
To `Cc1cnc(N)s1` belongs 104% (inactive).
The result for `COC(=O)c1nc(=S)[nH]c(C(=O)OC)c1C(=O)c1ccccc1` reads 107% (inactive); that for `CC(=O)Oc1ccc(C2(c3ccc(OC(C)=O)cc3)C(=O)Nc3ccccc32)cc1`, 110% (inactive) and 126% (inactive); that for `O=C(O)C#Cc1ccc(Cl)cc1`, 106% (inactive).
Turning to `N#Cc1c(N)nc2c(c(-c3ccc(Cl)cc3)nn2-c2ccccc2)c1C#N`, the growth was 104% [100 µM] (inactive).
For the compound `COc1cc2c(cc1O)C(=O)CCCC2`, the growth is 99.2% (inactive).
For `Oc1ccc(O)c(-c2ccccc2)c1`, the growth was 81.8% (inactive).
Consider `O=C(O)c1c2c(nc3ccccc13)Cc1ccccc1-2`, for which the growth was 112% (inactive) and 96.6% (inactive).
On to `COC(=O)c1ccccc1Cl`, for which the growth was 103% (inactive).
`CC(C)(C)C1CCC(=NO)CC1` (stereo not given): the growth was 99.8% (inactive).
